# Experimental data: PubChem BioAssay AID382 (SGCOxCompounds, 2006)
# The source made the active and inactive calls. The rule behind the calls is not given here.
# Biological target: Dual specificity protein kinase CLK1 (Homo sapiens) (UniProt P49759)
# Test: ligand-induced CLK1 melting temperature shift – biophysical, recombinant human kinase, DSF (AID 382)
# Settings: Recombinant CLK1, thermal shift (DSF), buffer 10 mM HEPES, stronger effect = higher value
# [1] = at 10 µM, protein 2 µM, pH 7.5, NaCl 150 mM, with 50 µM L-Arg/L-Glu (1:1)
# [2] = at 10 µM, protein 2 µM, pH 7.5, NaCl 150 mM
# [3] = at 10 µM, protein 2 µM, NaCl 150 mM
# [4] = at 10 µM, protein 2 µM, NaCl 150 mM, with 50 mM Arg/Glu
# [5] = at 10 µM, protein 1.7 µM, pH 7.5, NaCl 150 mM, with 50 µM L-Arg/L-Glu (1:1)
# [6] = measured here: replicate experiment 2, at 10 µM, run 2, protein 2 µM
# [7] = measured here: replicate experiment 2, at 10 µM, run 2, protein 2 µM, NaCl 150 mM, with 50 mM Arg/Glu
# Chain of Dual specificity protein kinase CLK1 (Homo sapiens) (P49759 whole entry, looked up): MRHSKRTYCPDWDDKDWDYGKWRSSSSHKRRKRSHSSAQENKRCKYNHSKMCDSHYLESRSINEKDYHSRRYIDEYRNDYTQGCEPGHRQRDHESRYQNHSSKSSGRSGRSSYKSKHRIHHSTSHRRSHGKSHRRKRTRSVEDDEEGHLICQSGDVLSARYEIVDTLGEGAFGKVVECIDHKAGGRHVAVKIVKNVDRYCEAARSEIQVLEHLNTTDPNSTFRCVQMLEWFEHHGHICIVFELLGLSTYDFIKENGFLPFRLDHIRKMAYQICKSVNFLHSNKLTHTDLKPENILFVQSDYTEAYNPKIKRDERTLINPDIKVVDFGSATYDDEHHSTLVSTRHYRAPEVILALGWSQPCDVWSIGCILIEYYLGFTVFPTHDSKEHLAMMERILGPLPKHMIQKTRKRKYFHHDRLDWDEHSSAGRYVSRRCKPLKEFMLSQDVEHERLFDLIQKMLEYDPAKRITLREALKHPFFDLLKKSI
structure (smiles),measurement,setting,value
N#Cc1ccc(-c2cnc3ccc(NC4CCOCC4)nn23)cc1,Tm shift,[1],7.2 Celsius (active)
O=C(c1ccc(Nc2nccc(-c3cc4ccccc4s3)n2)cc1)N1CCC(N2CCCC2)CC1,Tm shift,[1],6.1 Celsius (active)
c1ccc(-c2cnc3ccc(NCc4cccs4)nn23)cc1,Tm shift,[2],3.23 Celsius (active)
c1cncc(-c2cnc3ccc(NC4CCOCC4)nn23)c1,Tm shift,[1],3.3 Celsius (active)
Fc1cccc(-c2cnc3ccc(NC4CCOCC4)nn23)c1,Tm shift,[1],4.5 Celsius (active)
O=C1C(=O)C(c2ccc(O)cc2)Oc2cc(O)cc(O)c21 (centres undefined),Tm shift,[3],4.8 Celsius (active)
Oc1cccc(-c2cnc3ccc(NCC4CC4)nn23)c1,Tm shift,[1],3.9 Celsius (active)
O=Nc1c(-c2c(O)[nH]c3ccccc23)[nH]c2ccccc12,Tm shift,[3],3.59 Celsius (active)
COCCNc1ccc2ncc(-c3cccc(C(N)=O)c3)n2n1,Tm shift,[1],3.9 Celsius (active)
Cc1cc(Nc2nc(-c3ccccc3)nc3ccccc23)n[nH]1,Tm shift,[1],5.8 Celsius (active)
CC(=O)Nc1cccc(-c2cnc3ccc(NC4CCOCC4)nn23)c1,Tm shift,[1],8.8 Celsius (active)
CNC(=O)c1cc(Oc2ccc(NC(=O)Nc3ccc(C)c(C(F)(F)F)c3)cc2)ccn1,Tm shift,[1],4.9 Celsius (active)
CC(C)[C@@H](CO)Nc1ccc2ncc(-c3cccc(C(F)(F)F)c3)n2n1,Tm shift,[1],5.1 Celsius (active)
CCN1/C(=C/C(C)=O)Sc2ccc(OC)cc21,Tm shift,[4],6.91 Celsius (active)
CN(C)S(O)(O)c1ccc2c(c1)/C(=C/c1cc3c([nH]1)CCCC3)C(=O)N2,Tm shift,"at 10 µM, protein 2 µM, pH 7.5, NaCl 150 mM, with 50 mM Arg/Glu",4.8 Celsius (active)
CCC(CO)Nc1ccc2ncc(-c3ccc(C(=O)O)cc3)n2n1 (centres undefined),Tm shift,[1],4.8 Celsius (active)
Nc1cccc(-c2cnn3ccc(Nc4cccc(Cl)c4)nc23)c1,Tm shift,[1],3.6 Celsius (active)
Clc1ccc(-c2cnn3ccc(NCc4cccnc4)nc23)cc1,Tm shift,[2],4.33 Celsius (active)
Clc1ccc(-c2cnc3ccc(NC4CCOCC4)nn23)cc1,Tm shift,[1],5.7 Celsius (active)
CC(C)C(CO)Nc1nc(Nc2cccc(Cl)c2)c2ncn(C(C)C)c2n1 (centres undefined),Tm shift,[3],6.23 Celsius (active)
O=c1cc(-c2ccc(O)cc2)oc2cc(O)cc(O)c12,Tm shift,[3],5.94 Celsius (active)
Nc1nc(Nc2ccc(S(N)(=O)=O)cc2)nn1C(=S)Nc1c(F)cccc1F,Tm shift,[4],11.8 Celsius (active)
O=c1c(-c2ccc(O)cc2)coc2cc(O)cc(O)c12,Tm shift,[3],3.77 Celsius (active)
COc1ccc(Nc2nc(N)c(C(=O)c3ccc(OC)cc3)s2)cc1,Tm shift,[5],4.5 Celsius (active)
Cc1cc(O)c2c(c1)C(=O)c1cc(O)cc(O)c1C2=O,Tm shift,[3],3.11 Celsius (active)
Nc1nc(Nc2ccccc2)sc1C(=O)c1ccc(F)cc1,Tm shift,[5],3.2 Celsius (active)
Nc1ncnc2c1c(I)cn2[C@@H]1O[C@H](CO)C(O)C1O (some centres undefined),Tm shift,"at 10 µM, protein 2 µM",4.43 Celsius (active)
same,Tm shift,[6],10.5 Celsius
NC1=N/C(=C2/CCNC(=O)c3[nH]c(Br)cc32)C(=O)N1,Tm shift,"at 10 µM, protein 2 µM",4.9 Celsius (active)
same,Tm shift,[6],10.5 Celsius
Clc1cccc(-c2cnc3ccc(NCCc4ccccn4)nn23)c1,Tm shift,[2],4.83 Celsius (active)
c1csc(-c2cnc3ccc(NCC4CC4)nn23)c1,Tm shift,[2],3.52 Celsius (active)
Clc1cccc(-c2cnc3ccc(NC4CCOCC4)nn23)c1,Tm shift,[7],5.83 Celsius
CC(=O)c1cccc(-c2cnc3ccc(NCC4CC4)nn23)c1,Tm shift,[7],6.01 Celsius
